# The full list was thinned out, with hits kept by preference.
# ERG Ets-DNA blk – blocks human ERG Ets domain binding to DNA. P11308. fluorescence polarization, His-ERG Ets domain / labelled DNA. Potency, µM (doses to about 76.9 µM), without a hit: top-dose FP activity, negative = inhibition, hits mostly inhibitors. hit rate 0.028% among 370,000; active = well fitted inhibition curve with a large enough effect in the polarisation, with a control signal flat; inconclusive = small, poorly fitted or top-dose-only effect, or effect the other way, or a change in a side signal; inactive = no such curve, though single readings can be large or run the other way; the % refers to the polarisation;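 also: polarization taken with two DNA probes labelled with fluorescein and Texas red; potency is read from the fitted curve at half-maximal effect; % of control where 0% means no effect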
#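 His-tagged ERG Ets domain (1 uM in the protein solution; 300mM KCl, 50mM Tris-HCl, 1mM EDTA, 1mM DTT, pH 7.5) received compound, then a probe mix of 5 nM fluorescein-DNA and 100nM Texas-615-DNA. Fluorescence polarization was read for both dyes.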
# Giardia killer – kills Giardia lamblia. Giardia lamblia trophozoite viability. activity change, % at 7.66 µM, hits read low. hit rate 0.15% among 340,000; in the data active = activity change below about -80%; inconclusive = between about -30% and that limit;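 also: parasites exposed to compound for two days anaerobically before the ATP read; % is scaled to controls: 0 for no effect and ±100 for the full control effect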
#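 Viability, read as ATP luminescence: trophozoites at 100 cells/well, compound added, 48 hrs anaerobic at 37 deg C, then 15-30 min room-temperature development before reading.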
# a7 integrin act – integrin-mediated muscular dystrophy alleviation activation; alpha7betagal myoblasts, beta-gal FDG fluorescence, 48 h; Potency, µM (series often up to 38.3 µM), for inactives: top-dose activation, actives largely listed as activators; hit rate 0.064% among 350,000;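 also: potency is read from the fitted curve at half-maximal effect; 100% = response of the positive control SU9516; nearly all actives have a fitted effect of over 60% in size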
#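 alpha7betagal+/- myoblasts (passage 13, 250/well) treated 48 h at 37C with compounds at 1:260 dilution of DMSO stock. Lysed, then beta-galactosidase activity read as FDG fluorescence (ex 480/em 540) after 30 min, with pre-read for autofluorescence.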
# VP16 counter – Gal4-VP16 reporter inhibition counter-screen; Drosophila S2 Gal4-VP16 UAS-luciferase, luminescence, 20 h; hit rate 3.5% among 310,000; AID 2546; Potency, µM (doses to about 53.6 µM), for inactives: top-dose activity, negative = inhibition, hits mostly inhibitors;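 also: Gal4-VP16 expression switched on by copper sulfate through the metallothionein promoter; potency is read from the fitted curve at half-maximal effect; % is scaled to controls: 0 for no effect and ±100 for the full control effect; nearly all actives have a fitted effect of over 50% in size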
# RORg inh – blocks mouse ROR gamma transcriptional activity; AID 2551; hit rate 5.4% among 310,000; Drosophila S2 Gal4-RORgamma UAS-luciferase reporter, 20 h; Potency, µM (top dose mostly 53.6 µM), without a hit: at the top dose activity change, negative = inhibition, most hits filed as inhibitors; also: potency is read from the fitted curve at half-maximal effect; % is scaled to controls: 0 for no effect and ±100 for the full control effect; nearly all actives have a fitted effect of over 60% in size
# Target sequence (P51450 whole entry, looked up, the tested form may be a part): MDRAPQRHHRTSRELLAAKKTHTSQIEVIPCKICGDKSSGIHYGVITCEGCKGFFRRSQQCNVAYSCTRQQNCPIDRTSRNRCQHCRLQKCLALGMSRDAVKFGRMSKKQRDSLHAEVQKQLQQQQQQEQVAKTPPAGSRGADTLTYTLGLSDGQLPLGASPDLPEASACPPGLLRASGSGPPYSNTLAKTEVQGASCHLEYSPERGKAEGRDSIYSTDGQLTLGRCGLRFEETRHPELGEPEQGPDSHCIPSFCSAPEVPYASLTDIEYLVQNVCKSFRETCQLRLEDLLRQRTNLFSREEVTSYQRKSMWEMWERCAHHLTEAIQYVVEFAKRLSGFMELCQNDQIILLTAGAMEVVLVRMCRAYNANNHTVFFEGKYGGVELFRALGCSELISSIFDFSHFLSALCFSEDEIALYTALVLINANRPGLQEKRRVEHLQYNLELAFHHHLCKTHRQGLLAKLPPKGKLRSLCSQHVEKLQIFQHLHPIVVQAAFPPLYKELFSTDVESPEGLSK
#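 Read-out: Photinus luciferase luminescence; inhibitors lower reporter signal. Insect Schneider cells with Gal4-ROR gamma fusion under metallothionein promoter, UAS reporter; 700 uM final copper sulfate induction, 20 hr, ambient temperature.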
# * hit, by the source's call; u = inconclusive; x = not tested or not shown; [ ] = another dose, or the depositor's remark. Unless noted, calls follow the shape of the dose curve; as a rule, active = well fitted curve in the direction sought with a large enough effect; inconclusive = small, poorly fitted or top-dose-only effect, or another doubt; inactive = no such curve, though single readings can be large; an effect the other way counts as inactive or inconclusive.
SMILES,ERG Ets-DNA blk,Giardia killer,a7 integrin act,VP16 counter,RORg inh
CCNC(=S)N/N=C(\C)c1cccc(OC)c1,29%,37,-36%,-25%,2.5µM*
CCn1c(NCc2ccc(N(C)C)cc2)nc2ccccc21,-1%,-4,1%,0%,-25%
CCNc1ncc2nc(-c3ccccc3)c(=O)n(CCOC)c2n1,x,x,x,-4%,16%
C=CCn1c(-c2cccn(Cc3ccc(Cl)cc3Cl)c2=O)n[nH]c1=S,-3%,-2,3%,10µM*,2.5µM*
Cc1ccc(-n2nnc(-c3nccs3)n2)cc1,-2%,u,-10%,5.6µM*,4µM*
CCC(=O)OCCNc1cc(Sc2nccn2C)c2nonc2c1[N+](=O)[O-],-2%,6,-51%,4µM*,4.5µM*
COc1cc(NC(=S)N(C)C)c(OC)cc1Cl,10%,-8,27%,-6%,-5%
Cc1cccc(/N=C/c2c(O)n(Cc3ccc4c(c3)OCO4)c(=O)c3ccccc23)n1,0%,-19,9%,-10%,3%
CC(C)n1c(CN(C)c2ccccc2)nc2ccccc21,17%,12,-12%,x,x
COc1ccc(Nc2nc(N)nc(N)c2S(=O)(=O)c2ccccc2)cc1,6%,x,x,x,x
O=C(CN1CCN(c2ccc(F)cc2)CC1)N(C1CCCC1)C1CCS(=O)(=O)C1 (centres undefined),-2%,-8,-12%,x,x
COc1ccc(C(=O)CC(=O)C(=O)Nc2cc(OC)ccc2OC)cc1,-10%,10,-19%,0%,u
Cc1sc(NC(=O)c2ccccc2)c(C(c2ccc(Cl)cc2)N2CCN(CCO)CC2)c1C (centres undefined),-14%,-10,-44%,22µM*,u
O=C(Nc1nnc(-c2ccc(Cl)cc2)o1)c1nc2ccccc2s1,-1%,-28,13%,4.5µM*,4.5µM*
C=CCN(CC=C)S(=O)(=O)c1ccc(NC(=S)NC(=O)/C=C/c2ccccc2)cc1,-2%,2,u,-20%,2.5µM*
COc1ccc(Br)cc1/C=N/NC(=O)c1cc(Br)ccc1O,x,x,x,-9%,-8%
Fc1ccc(-c2cc(-c3ccccc3)nc(-n3cccn3)n2)cc1,1%,-19,-18%,u,1µM*
O=C(c1ccncc1)N1CCC[C@@]2(CCN(C(c3ccccc3)c3ccccc3)C2)C1,x,x,x,-2%,0%
Cc1ccc(-c2nc(-c3ccccn3)no2)cc1,0%,-90*,11%,2µM*,0.89µM*
Cc1ccccc1Nc1ccc([N+](=O)[O-])cn1,-5%,-14,9%,10%,-2%
CCOc1ccc(Br)cc1S(=O)(=O)NC1CCCC1,-20%,0,-26%,x,x
Cc1ccc(S(=O)(=O)Nc2c(O)ccc3ccccc23)cc1,12%,1,-30%,x,x
COc1ccc(/C=C2\SC(=S)N(CCC(=O)Nc3ccc(C(=O)O)cc3)C2=O)cc1,14%,-9,1%,5%,-39%
CNC(=S)N/N=C/c1ccc2c(c1)OCCO2,-2%,8,9%,0.63µM*,u
CC(C)Cn1c(-c2ccco2)n[nH]c1=S,2%,2,6%[7.66 µM],u,10µM*
SMILES,ERG Ets-DNA blk,Giardia killer,a7 integrin act,VP16 counter,RORg inh
COc1ccccc1C(=O)NNC(=S)NC(=O)c1sc2ccccc2c1Cl,2%,11,-6%,13µM*,13µM*
NCC(=O)N[C@@H](CCCN=C(N)N)C(=O)NCC(=O)N[C@@H](CC(=O)O)C(=O)N[C@@H](CO)C(=O)O,x,x,x,-1%,11%
CCOCCc1nn2c(=O)cc(COC(=O)c3ccc(NC(=O)C4CCCCC4)cc3)nc2s1,2%,x,x,x,x
CCc1cccc(NC(=O)CS(=O)Cc2nc(-c3ccc(C)cc3)oc2C)c1 (centres undefined),-5%,50,-18%,-4%,11µM*
COc1cccc(/C=N/NC(=S)Nc2cccc(S(=O)(=O)N(C)C)c2)c1,u,7,-44%,4.5µM*,1.6µM*
CC(CCC(=O)O)C1CCC2C3CC[C@@H]4CCCC[C@@]4(C)C3CC[C@@]12C (some centres undefined),x,x,x,-12%,-3%
Cc1nn2c([nH]c(=O)c3ccccc32)c1C=O,-5%,-18,-22%,11µM*,4.5µM*
O=C(O)CCN1C(=O)C(=C2CCCCCC2)SC1=S,2%,1,-48%,2%,u
COc1ccc(C2/C=C\CN(S(=O)(=O)CC34CCC(CC3=O)C4(C)C)CC(=O)N2Cc2ccc(F)cc2)cc1 (centres undefined),x,16,x,-1%,22%
Fc1cc(F)c2nc(Nc3nc4cc5c(cc4s3)OCO5)sc2c1,-2%,-13,-40%,u,16µM*
O=C(CCCCN1CCCCC1)c1ccc2c(c1)Cc1ccccc1-2,-16%,9,u,u,13µM*
C/C(=N\NC(=O)c1ccncc1)C12CC3CC(CC(C3)C1)C2,x,16,0%,-8%,2%
CCn1c(-c2ccco2)n[nH]c1=S,5%,-8,-9%,u,16µM*
FC(F)(F)c1ccc2c(c1)[nH]c(=S)n2C1CC1,-2%,-5,10%,u,1.4µM*
CC1CCN(C(=S)c2ccc(N(C)C)cc2)CC1,4%,-6,-11%,-26%,13µM*
O=c1[nH]c(CN2CCN(Cc3ccccc3)CC2)nc2scc(-c3ccccc3)c12,5%,-5,18%,0%,1%
CCCCC/C=C\C/C=C\C/C=C\C/C=C\CCCCCC(=O)NCCCC(=O)O,x,x,x,-5%,10%
C/C(Cl)=C/CCl,x,x,x,-4%,8%
CCn1ccc(C(=O)Nc2ncc(C)s2)n1,9%,9,-6%,u,11µM*
CCOc1ccc(CNCc2c(C(=O)O)n(Cc3ccccc3F)c3cc(OC)ccc23)cc1,-7%,x,x,x,x
O=S(=O)(N/N=C/c1ccc2c(c1)OCCO2)c1ccccc1,-2%,-17,-13%,-19%,23%
O=c1[nH]c(/C=C/c2ccccc2Cl)nc2ccccc12,-5%,-20,12%,15%,-4%
CC(C)(C)c1ccccc1NC(=S)NC1CCCCC1,3%,-1,14%,6.3µM*,1.8µM*
Cc1ccnc(NS(=O)(=O)c2ccc(NC(=O)c3cccc(Cl)c3)cc2)n1,x,x,3%,x,x

# Screening results (PubChem BioAssay)
